An excerpt weighted towards active compounds, which were near 3.2% of everything screened.
aDG glyco up = alpha-DG glycosylation activation; 0.22% of 360,000 active; AID 624168; activation, % at 10 µM; Pro5-aDG cells, alpha-DG glycosylation AlphaScreen (IIH6); 0% Pro5, 100% B10-LARGE cell signal;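 active means activation of at least 8% versus controls, or a plate z-score of at least 8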;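 further: Pro5 are CHO cells carrying HIG-tagged alpha-DG that lacks glycosylation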
CRFBP-R2 agonist = agonists of human CRF-binding protein/CRF-R2 receptor complex; HEK293 CRF-R2/CRF-BP, calcium dye fluorescence (FLIPR); percent of saturating CRF peptide response; activation, % at 13.2 µM; 0.46% of 350,000 active; AID 588473;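 active means activation of at least 50%, plus an integration ratio under a set limit after plate pattern correction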;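 further: plate controls were neutral control wells without compound for no effect and CRF at EC100 for full effect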
CRFBP-R2 block = CRF-BP/CRF-R2 complex antagonism; inhibition, % at 11.8 µM; 0.59% of 350,000 active; HEK293 CRF-R2/CRF-BP, CRF-induced calcium fluorescence;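 active means inhibition of the ligand-induced calcium signal above about 50% at the single tested concentration, limit read from the data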
H9c2 protect = modulators protecting cardiomyocytes from myocardial damage. H9c2 cardiomyocytes, H2O2 injury protection, ATPLite, 2 h. protection from H2O2 cell death, % at 20 µM. 0.63% of 360,000 active. AID 588492;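 active means compounds giving at least 50% protection of heart cells from peroxide-induced death in the single-dose screen, raw or plate-pattern-corrected value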;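 further: 0% = DMSO wells with peroxide and 100% = DMSO wells without peroxide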
PfG6PD inh = PfG6PD (Plasmodium falciparum) enzyme inhibition. PfGluPho enzyme, NADPH resazurin-diaphorase fluorescence. inhibition, % at 20 µM. 0.78% of 350,000 active. AID 504690;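 active means inhibition reaching at least a set limit at 20 µM in the primary screen, cut at about 59% in these data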;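 further: 0% = DMSO wells with substrate and 100% = DMSO wells lacking glucose-6-phosphate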
FAS TE block = FAS thioesterase (human) inhibition; P49327; recombinant FAS-TE, OMFH fluorogenic substrate, fluorescence endpoint; inhibition, % at 15 µM; 0.67% of 360,000 active;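 active means compounds whose normalised, plate-corrected inhibition of enzyme fluorescence in the single-dose primary screen is 50% or more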;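 further: 0% = DMSO with enzyme and 100% = substrate without enzyme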
Starred values were filed as active, the others as inactive; · = not tested or not shown.

SMILES	aDG glyco up	CRFBP-R2 agonist	CRFBP-R2 block	H9c2 protect	PfG6PD inh	FAS TE block
COCCCn1c(-c2ccc(OC)cc2)cc(C(=O)NC2CCCCCCC2)c1C	0	-3	86*	6	25	31
O=C1NCN(c2ccccc2)C12CCN(C(c1cc3ccccc3o1)c1nnnn1Cc1ccccc1)CC2 (configuration not stated)	0	·	·	5	·	43
CC(=O)N1CCC(N2CCCC(C(=O)c3cccc(Cl)c3)C2)CC1 (configuration not stated)	0	2	67*	7	-8	-9
COc1ccc(P2(=O)Nc3ccccc3N2)cc1	-1	4	-4	53*	7	2
CCN1/C(=C/C=C/C2=[N+](CC)c3ccccc3C2(C)C)C(C)(C)c2ccccc21	0	139*	-43	-35	-135	-138
COc1ccc(-[n+]2c(-c3ccccc3)cc(-c3ccc(C)cc3)cc2-c2ccccc2)cc1	0	82*	-81	-17	-5	0
O=C1NC(=O)C(=Cc2ccc(-c3ccc(Cl)cc3)o2)C(=O)N1	0	19	-21	-9	77*	-10
C[C@@H]1CN([C@@H](C)CO)C(=O)CCCn2nncc2CO[C@H]1CN(C)C(=O)Oc1ccccc1	0	9	-9	2	6	-6
O=c1c2ccccc2nc(/C=C/c2ccc3c(c2)OCO3)n1-c1ccccc1	0	-3	5	39	0	15
COc1cccc(CNCCc2cccc(F)c2)c1OC	0	1	3	6	-6	-4
CC(C)NS(=O)(=O)c1ccc(OCC(=O)N2CCN(Cc3ccc4c(c3)OCO4)CC2)c(Cl)c1	2	-1	1	-4	17	50*
O=C1CC=C2C3CC4N(CCC45c4cc(O)c(O)cc4N1C25)CC3=CCBr (configuration not stated)	0	-1	12	17	126*	-8
C[C@H]1CC[C@@H]2[C@@H](C)[C@H]3[C@H](C[C@H]4[C@@H]5CC=C6C[C@@H](O[C@@H]7O[C@H](CO)[C@H](O)[C@H](O[C@@H]8O[C@H](CO)[C@@H](O)[C@H](O)[C@H]8O)[C@H]7O[C@@H]7O[C@@H](C)[C@H](O)[C@@H](O)[C@H]7O)CC[C@]6(C)[C@H]5CC[C@]34C)N2C1	0	67*	-22	-15	-4	-10
O=C(/C=C/c1c[nH]c2ccccc12)c1c(O)n(CCc2ccccc2)c(=O)[nH]c1=O	0	166*	-132	-3	5	-8
O=C1N(c2cccc(Cl)c2)C(c2cccnc2)N2CCCN12 (configuration not stated)	0	-1	0	12	16	-3
C=C1[C@@H](C)[C@H]2[C@H](Cc3ccccc3)NC(=O)[C@]23OC(=O)/C=C/[C@H](O)CCC[C@@H](C)C/C=C/[C@H]3[C@@H]1O	0	-1	0	79*	10	1
CN1C(=O)C(=Cc2cn(CC(=O)N3CCCC3)c3ccccc23)C(=O)N(C)C1=O	0	16	0	6	13	-4
Cc1ccccc1[N+](=O)[O-]	0	13	51*	-1	-18	0
O=C1NC(=O)C(=Cc2ccc(N3CCOCC3)cc2)C(=O)N1	0	0	26	3	-5	-2
Cc1cc([N+](=O)[O-])c(Cl)cc1NC(=O)C(C)C	0	-3	12	2	-10	2
Cn1c(O)c(/C=C/C=Nc2ccccc2)c(=O)n(C)c1=O	0	85*	-63	23	4	-8
Oc1ccc(C[C@H]2NCCc3cc(O)c(O)cc32)cc1O	0	0	3	57*	53	-4
O=C(C(=C1N(Cc2ccc(Cl)nc2)CCN1Cc1ccc(Cl)nc1)[N+](=O)[O-])C(Cl)Cl	0	148*	-91	8	1	-1
O=C(COc1ccccc1F)N1CCN(CCN2C(=O)c3cccc4cccc(c34)C2=O)CC1	0	0	70*	24	15	10
Oc1c(Br)cc(Br)cc1Br	0	-1	1	-3	6	0
SMILES	aDG glyco up	CRFBP-R2 agonist	CRFBP-R2 block	H9c2 protect	PfG6PD inh	FAS TE block
Cc1ncoc1C(=O)NCC1=C(c2ccc3ccccc3c2)C[C@@H]2CC[C@H]1N2Cc1ccco1	0	0	8	3	4	-7
COc1ccc(CC(=O)Nc2ccc(C#N)c(Cl)c2)cc1S(=O)(=O)N1CCOCC1	0	1	-7	2	-8	14
C=C(CC1CC(O)[C@]2(C)OC3CC4OC5C[C@]6(C)O[C@]7(C)CCC8OC9C[C@]%10(C)OC%11C(C)=CC(=O)OC%11CC%10OC9C[C@@H](C)C8OC7CC6O[C@]5(C)C/C=C\C4OC3CC2O1)C(=O)O (some centres not stated)	0	2	-4	6	0	-10
O=C1NCN(c2ccccc2)C12CCN(C(c1nnnn1Cc1ccccc1)C1CC1)CC2 (configuration not stated)	0	·	·	6	·	-1
N#Cc1ccc(NC(=O)CN2C(=O)NC3(CCCCCCC3)C2=O)cc1Cl	0	-1	-11	0	12	45
COc1ccccc1N1CCN(Cc2c(F)cccc2Cl)CC1	0	0	61*	-3	3	2
COC(=O)C1=C(c2ccc(OC)c(OC)c2)C[C@@H]2CC[C@H]1N2C(=O)NCc1cc(C)oc1C(F)(F)F	0	-1	6	7	-1	3
CCOc1ccc(-n2c(O)c(/C=C3\C=Nc4ccccc43)c(=O)[nH]c2=O)cc1	0	108*	-62	29	3	-4
O=C(/C=C/c1ccc(Br)cc1)NC(=S)N1C[C@H]2C[C@H](C1)c1cccc(=O)n1C2	0	-1	-3	4	12	-1
COC1C(O)C(C)OC(OC2CCC3(C)C(CCC4C3C(O)CC3(C)C(C5=CC(=O)OC5)CCC43O)C2)C1O (configuration not stated)	0	-2	7	-2	-13	-9
O=c1[nH]c(=O)n(Cc2ccco2)c(O)c1C=NCc1cccs1	0	1	-23	54*	-3	-6
COc1ccc2c(c1)NP(=S)(c1ccccc1)N2C (configuration not stated)	0	-1	3	-8	47	8
CCN(CC)c1ccc(N=Cc2c(O)n(Cc3ccco3)c(=O)[nH]c2=O)cc1	0	60*	-49	-3	11	-42
CCC1CO/C(=C(\C(Cl)=C(Cl)Cl)[N+](=O)[O-])N1Cc1ccc(Cl)nc1 (configuration not stated)	0	0	-15	4	2	0
COc1cccc(OP(=O)(Nc2ccccc2)Oc2cccc(OC)c2)c1	0	0	-2	70*	22	28
Oc1c(Br)cc(-c2ccccc2)cc1Br	0	-2	72*	-13	-16	1
CCn1c(O)c(C=Nc2ccc(S(N)(=O)=O)cc2)c(=O)[nH]c1=S	0	9	-23	-9	-4	-8
Cn1c(=O)c2c(nc(N/N=C/c3c(O)n(C4CCCCC4)c(=S)[nH]c3=O)n2C)n(C)c1=O	0	1	-4	68*	11	18

High-throughput results as filed in PubChem.
